High-throughput results (PubChem)
A selection: hits, their analogues and other compounds. The true share with any hit is near 4.4%.
Mot1-301 SUMO – yeast Mot1-301 growth rescue at high temperature, primary screen, SUMOylation pathway inhibitor project, S. cerevisiae, ATP luminescence, 38.5C; S. cerevisiae Mot1-301 growth rescue; percent above DMSO median, 100 means doubled; growth rescue, % at 18.8 µM; 320,000 compounds, 1% hits;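 active means every valid replicate shows activation above 250% relative to neutral control wells; inactive means the rest, any valid replicate at or below 250%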
tim10-1 inh – growth inhibitors of tim10-1 mutant yeast, primary screen, luminescence, uHTS. S. cerevisiae tim10-1 ts strain growth, BacTiter-Glo, 24 h. inhibition, % at 20 µM. 330,000 compounds, 2.2% hits. AID 463190, 2010;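 active means inhibition of at least 40%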;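 further: mutant grown at 25 °C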
PfHsp90 set2 – growth inhibition of PfHsp90-expressing yeast, primary screen, antimalarial PfHsp90 inhibitor project, S. cerevisiae, BacTiter-Glo luminescence, single point, set 2; inhibition, % at 9.4 µM; 310,000 compounds, 0.32% hits; BacTiter-Glo ATP, 48 h; yeast lacking PDR1 and PDR3 efflux regulators;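 active means every replicate shows inhibition above about 80%, whatever the replicate mean, limit read from the data; inconclusive means mean inhibition reaches the set limit but some replicate falls short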
tim23-1 inh – growth inhibitors of tim23-1 mutant yeast, primary screen, luminescence, uHTS; S. cerevisiae tim23-1 growth, BacTiter-Glo luminescence, 24 h; inhibition, % at 20 µM; 330,000 compounds, 1.3% hits; AID 463212, 2010;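 active means growth inhibition of the mutant yeast at or above 50%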;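 further: temperature-sensitive mutant grown at 25 °C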
TIM10 inh – growth inhibitors of isogenic TIM10 control yeast, primary screen, counter-screen for tim10-1 yeast inhibitor project, luminescence, uHTS | 330,000 compounds, 1.4% hits | inhibition, % at 10 µM | S. cerevisiae TIM10 strain growth, BacTiter-Glo luminescence, 24 h | AID 463195, 2010;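 active means inhibition of 40% or more at the single tested concentration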;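 further: wild-type TIM10 isogenic control strain grown at permissive 25 °C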
tim10-1 conf – growth inhibitors of tim10-1 mutant yeast, confirmation, single concentration, luminescence, S. cerevisiae | shares compounds with tim10-1 inh | S. cerevisiae tim10-1 ts strain growth, BacTiter-Glo, 24 h | inhibition, % at 20 µM | 7,400 compounds, 56% hits | AID 463213, 2010;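 active means inhibition of yeast growth at or above a set limit in either of two repeat tests at 20 µM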;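 further: tim10-1 mutant grown at permissive 25 °C to find synthetic lethal compounds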
TIM10 conf – growth inhibitors of wild-type TIM10 yeast, confirmation, counter-screen for tim10-1 synthetic lethality project, single concentration, luminescence, S. cerevisiae | shares compounds with TIM10 inh | S. cerevisiae tim10 strain growth, BacTiter-Glo luminescence, 24 h | inhibition, % at 10 µM | 4,600 compounds, 63% hits;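 active means inhibition of yeast growth at or above a set limit in either of two replicates at 10 µM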; further: this counterscreen used the strain with wild-type TIM10
tim23-1 conf – tim23-1 mutant yeast growth inhibitors, confirmation, luminescence, single concentration; shares compounds with tim23-1 inh; S. cerevisiae tim23-1 growth, BacTiter-Glo luminescence, 24 h; inhibition, % at 20 µM; 4,400 compounds, 83% hits; AID 463218, 2010;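 active means inhibition above about 39% in either of two replicate wells at 20 µM, limit read from the data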;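 further: temperature-sensitive tim23-1 mutant grown at 25 °C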
Large screens that a line does not name were inactive (follow-up assays come after a bar, where shown).

CCOC(=O)c1cnc(-c2cccc(OC)c2)[nH]c1=O	none
CCOC(=O)N1C(=O)C2(CCCCC2)N(c2ccccc2Cl)C1=S	tim10-1 inh 60, tim23-1 inh 78, TIM10 inh 57 | tim10-1 conf 52 | TIM10 conf inactive | tim23-1 conf 68
Fc1ccc(-n2cc(-c3ccccc3)c3c(NN4CCOCC4)ncnc32)cc1	none
COc1cc(/C=C/C(=O)c2ccc([N+](=O)[O-])o2)ccc1O	tim10-1 inh 96, PfHsp90 set2 112, tim23-1 inh 96, TIM10 inh 97 | tim10-1 conf 97 | TIM10 conf 99 | tim23-1 conf 99
Cc1ccc(/C(N)=N/OC(=O)Cc2cccc3ccccc23)cc1	tim10-1 inh 57, tim23-1 inh 50, TIM10 inh 62 | tim10-1 conf 58 | TIM10 conf 54 | tim23-1 conf 46
CCCCC(=O)NC(c1ccc(Cl)cc1Cl)c1ccc2cccnc2c1O (centres undefined)	none
CCOC(=O)CSc1nnc(-c2ccc(S(=O)(=O)N3CCC(C)CC3)cc2)o1	none
COc1ccccc1C(=O)Nc1nc2ccccc2[nH]1	tim10-1 inh 67, PfHsp90 set2 99, tim23-1 inh 85, TIM10 inh 68 | tim10-1 conf 66 | TIM10 conf 55 | tim23-1 conf 83
O=C1C(c2ccccc2)=[N+]([O-])c2ccccc21	tim10-1 inh 58, tim23-1 inh 61, TIM10 inh 55 | tim10-1 conf 47 | TIM10 conf 53 | tim23-1 conf inactive
CCC(Cc1ccccc1)NS(=O)(=O)c1c(C)nc2scc(C)n2c1=O (centres undefined)	none
COc1ccc(OC)c(/C=c2\sc3nc(-c4cccs4)nn3c2=O)c1	tim10-1 inh 49, tim23-1 inh 53 | tim10-1 conf 37 | tim23-1 conf 47
Cc1nn2c(NCc3ccccn3)cc(C(C)C)nc2c1-c1ccccc1	tim10-1 inh 45, tim23-1 inh 60, TIM10 inh 64 | tim10-1 conf 49 | TIM10 conf 68 | tim23-1 conf 61
CCOC(=O)c1c(NC(N)=O)sc(C)c1C	none
COc1ccc(N2CCN(Cc3nc(-c4ccc(Cl)cc4Cl)no3)CC2)cc1	none
Cc1ccc(O)c(Sc2cc(C)ccc2O)c1	tim10-1 inh 47, tim23-1 inh 53 | tim10-1 conf inactive | tim23-1 conf 45
CN(C)CCNc1oc(-c2ccccc2F)nc1C#N	none
c1coc(CN(Cc2cccs2)Cc2nnnn2C2CCCCC2)c1	none
CCOC(=O)c1sc(=NC(=O)c2c(F)cccc2F)n(C)c1C	tim10-1 inh 43, tim23-1 inh 56, TIM10 inh 47 | tim10-1 conf inactive | TIM10 conf 46 | tim23-1 conf 76
C=CCNC(=O)/C(C#N)=C/c1c(C)nn(-c2ccccc2)c1Cl	tim10-1 inh 71, tim23-1 inh 72, TIM10 inh 67 | tim10-1 conf 76 | TIM10 conf 65 | tim23-1 conf 72
O=C(Nc1ccc(Cl)c(Cl)c1)N1N=CCC1c1ccccc1 (centres undefined)	tim10-1 inh 56, tim23-1 inh 52 (no result: Mot1-301 SUMO) | tim10-1 conf 46 | tim23-1 conf 57
COc1cc(/C=C/C(=O)O)ccc1OS(=O)(=O)c1c(C)cc(C)cc1C	none (no result: PfHsp90 set2)
S=C(Nc1ccc2nsnc2c1)NC1CCCCC1	tim10-1 inh 53, tim23-1 inh 53, TIM10 inh 54 | tim10-1 conf 33 | TIM10 conf inactive | tim23-1 conf 57
CCOc1ccc(OCC)c(S(=O)(=O)n2ccnc2C)c1	none
Cc1ccc(Cl)cc1NC1=C/C(=N\S(=O)(=O)c2cccs2)c2ccccc2C1=O	tim10-1 inh 71, tim23-1 inh 52, TIM10 inh 74 | tim10-1 conf 66 | TIM10 conf 69 | tim23-1 conf 65
COc1cccc(-n2nc(C#N)c(Cl)cc2=O)c1	tim10-1 inh 68, tim23-1 inh 62, TIM10 inh 55 (no result: Mot1-301 SUMO) | tim10-1 conf 56 | TIM10 conf 39 | tim23-1 conf 63
O=C(Oc1cc(=O)oc2ccccc12)c1ccccc1	none
CCOC(=O)c1sc(NC(=O)C2CC(=O)N(c3ccc(OC)cc3)C2)nc1C (centres undefined)	none
COc1ccc(N2CCN(C(=O)c3ccc(NS(=O)(=O)c4ccc(F)cc4)cc3)CC2)cc1	none
O=S(=O)(Nc1cccnc1)c1ccc(Br)c2ccccc12	none
COc1cccc(-c2nn(-c3ccc(F)cc3)cc2C(=O)NCC2CCCO2)c1 (centres undefined)	none
CC1=NN(c2ccccc2)C(=O)/C1=C\c1cn(CCC#N)nc1-c1ccc(Cl)cc1	tim10-1 inh 43.1, tim23-1 inh 53.7, TIM10 inh 54.1 | tim10-1 conf inactive | TIM10 conf 38.0 | tim23-1 conf 51.4
CCC1CCc2sc(C(=O)N3CCN(c4ccccn4)CC3)cc2C1 (centres undefined)	tim10-1 inh 46, tim23-1 inh 56 | tim10-1 conf 34 | tim23-1 conf 56
CCOC(=O)c1ccc(NC(=O)Nc2ncc(Cl)cc2Cl)cc1	tim10-1 inh 70, tim23-1 inh 56, TIM10 inh 76 (no result: PfHsp90 set2) | tim10-1 conf 78 | TIM10 conf 76 | tim23-1 conf 69
Cc1ccc(S(=O)(=O)Nc2ccccc2-c2nc3ccccc3[nH]c2=O)cc1	none
O=C1OC(c2ccc(Br)cc2)=N/C1=C\c1ccco1	tim10-1 inh 57, tim23-1 inh 58, TIM10 inh 45 | tim10-1 conf inactive | TIM10 conf inactive | tim23-1 conf 44
Cc1csc2nc(O)c(C(=O)NC3CCCCC3)c(=O)n12	tim10-1 inh 40, tim23-1 inh 74 | tim10-1 conf inactive | tim23-1 conf 56
NC(=O)c1cccc(N=Cc2cc(Cl)cc(Cl)c2O)c1	none (no result: Mot1-301 SUMO, tim10-1 inh, tim23-1 inh, TIM10 inh)
Cc1csc2nc(O)c(C(=O)NC3CCCCCC3)c(=O)n12	tim10-1 inh 41, tim23-1 inh 65 (no result: PfHsp90 set2) | tim10-1 conf inactive | tim23-1 conf 51
O=C(NC12CC3CC(CC(C3)C1)C2)N1CCN(c2nc(-c3ccccc3)cs2)CC1	none
